The record followed here is PMC7862700, “An all-to-all approach to the identification of sequence-specific readers for epigenetic DNA modifications on cytosine”.

What all share (assay): DAPPL (digital affinity profiling via proximity ligation, sequencing); 10 mM Tris-HCl pH 7.5, 50 mM NaCl, 1 mM DTT, 4% glycerol, room temperature, 30 min; GST-TFs on glutathione beads, 16-mer random dsDNA library, 0.1% formaldehyde crosslink after washing; high values mean tight binding
For one assay, the target named is T1, FEV (Homo sapiens, UniProt Q99581 1-238).
T1 sequence: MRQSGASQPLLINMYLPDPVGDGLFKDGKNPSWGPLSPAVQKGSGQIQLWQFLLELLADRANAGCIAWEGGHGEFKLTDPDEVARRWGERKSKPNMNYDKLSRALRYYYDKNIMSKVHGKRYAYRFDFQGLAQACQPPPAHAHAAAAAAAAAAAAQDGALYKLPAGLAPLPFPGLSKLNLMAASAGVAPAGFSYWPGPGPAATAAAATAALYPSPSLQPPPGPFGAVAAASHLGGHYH
The settings on record: protein: recombinant; tags: N-terminal GST; dsDNA, one strand shown. In a few lines:
(§1)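 Human transcription factors fused to GST were expressed in yeast, captured on glutathione beads, given DNA barcodes and pooled with a GST-only negative control. Pools were incubated with 200 nmole of a 16-mer random double-stranded DNA library in Tris/NaCl/DTT/glycerol buffer at room temperature for 30 min. They were then washed, crosslinked with 0.1% formaldehyde, proximity-ligated (BsaI/T4 ligase, 1 h, 37 °C), PCR-amplified and sequenced on an Illumina NextSeq500. Binding signal is each 6-mer's read frequency for a factor divided by its frequency for the GST control.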

The next assay addresses ETV5 (Homo sapiens, UniProt P41161 1-510). The settings on record: protein: recombinant; tags: N-terminal GST; dsDNA, one strand shown. In a few lines: as §1
The target of a further assay is HSF1 (Homo sapiens, UniProt Q00613 1-529). As to conditions: protein: recombinant; tags: N-terminal GST; chain copies: 3; dsDNA, one strand shown. Put shortly: as §1
Sequence of HSF1 (Q00613 whole entry): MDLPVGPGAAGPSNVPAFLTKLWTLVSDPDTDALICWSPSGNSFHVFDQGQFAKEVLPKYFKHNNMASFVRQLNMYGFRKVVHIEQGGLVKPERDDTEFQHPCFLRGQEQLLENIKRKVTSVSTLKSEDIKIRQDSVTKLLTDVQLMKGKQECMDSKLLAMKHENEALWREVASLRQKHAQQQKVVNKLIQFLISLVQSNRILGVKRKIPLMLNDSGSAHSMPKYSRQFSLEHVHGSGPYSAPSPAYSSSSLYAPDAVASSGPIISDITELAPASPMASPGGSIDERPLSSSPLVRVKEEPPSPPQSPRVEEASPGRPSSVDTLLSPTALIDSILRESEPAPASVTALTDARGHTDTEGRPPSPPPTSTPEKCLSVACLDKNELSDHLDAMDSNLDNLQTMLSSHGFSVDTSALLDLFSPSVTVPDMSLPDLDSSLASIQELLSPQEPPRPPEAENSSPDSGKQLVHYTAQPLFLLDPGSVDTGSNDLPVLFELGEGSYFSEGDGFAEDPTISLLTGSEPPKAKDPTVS
In a further assay the target is T2, SPIC (Homo sapiens, UniProt Q8N5J4 1-248).
T2 sequence: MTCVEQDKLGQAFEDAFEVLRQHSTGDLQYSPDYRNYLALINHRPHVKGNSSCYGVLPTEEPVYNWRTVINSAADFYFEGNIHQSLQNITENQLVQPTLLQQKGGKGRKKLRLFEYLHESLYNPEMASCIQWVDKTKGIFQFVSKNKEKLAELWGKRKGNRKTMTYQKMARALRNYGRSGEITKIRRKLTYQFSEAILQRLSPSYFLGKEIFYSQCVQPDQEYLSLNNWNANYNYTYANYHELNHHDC
The settings on record: protein: recombinant; tags: N-terminal GST; dsDNA, one strand shown. In a few lines: as §1

Another assay concerns the target ELF4 (Homo sapiens, UniProt Q99607 1-663). As to conditions: protein: recombinant; tags: N-terminal GST; dsDNA, one strand shown. Put shortly:
as §1

For another assay, the target named is T3, ELK4 (Homo sapiens, UniProt P28324-2 1-405).
T3 sequence: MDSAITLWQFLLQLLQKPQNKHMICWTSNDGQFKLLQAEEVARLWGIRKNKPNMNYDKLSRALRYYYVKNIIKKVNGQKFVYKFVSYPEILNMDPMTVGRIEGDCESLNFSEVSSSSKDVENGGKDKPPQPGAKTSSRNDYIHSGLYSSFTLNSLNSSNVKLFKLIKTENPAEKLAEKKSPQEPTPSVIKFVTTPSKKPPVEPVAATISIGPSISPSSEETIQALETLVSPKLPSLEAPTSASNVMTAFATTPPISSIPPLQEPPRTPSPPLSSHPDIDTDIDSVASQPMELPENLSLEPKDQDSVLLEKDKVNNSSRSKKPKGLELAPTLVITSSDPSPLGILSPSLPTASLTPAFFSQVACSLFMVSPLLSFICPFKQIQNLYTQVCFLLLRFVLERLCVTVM
The settings on record: protein: recombinant; tags: N-terminal GST; dsDNA, one strand shown. Put shortly:
as §1

The next assay addresses T4, ETV2 (Homo sapiens, UniProt O00321 1-342).
T4 sequence: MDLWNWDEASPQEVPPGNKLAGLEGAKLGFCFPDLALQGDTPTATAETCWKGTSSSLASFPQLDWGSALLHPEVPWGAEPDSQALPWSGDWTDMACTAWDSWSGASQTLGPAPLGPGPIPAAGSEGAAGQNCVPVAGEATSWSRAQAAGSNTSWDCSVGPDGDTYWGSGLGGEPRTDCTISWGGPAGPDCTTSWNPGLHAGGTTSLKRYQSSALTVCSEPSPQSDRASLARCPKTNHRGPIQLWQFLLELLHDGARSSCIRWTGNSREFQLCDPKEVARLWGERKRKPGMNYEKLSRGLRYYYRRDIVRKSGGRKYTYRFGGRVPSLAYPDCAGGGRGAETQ
The settings on record: protein: recombinant; tags: N-terminal GST; dsDNA, one strand shown. Put shortly: as §1

Another assay concerns the target T5, ELF3 (Homo sapiens, UniProt P78545 1-371).
T5 sequence: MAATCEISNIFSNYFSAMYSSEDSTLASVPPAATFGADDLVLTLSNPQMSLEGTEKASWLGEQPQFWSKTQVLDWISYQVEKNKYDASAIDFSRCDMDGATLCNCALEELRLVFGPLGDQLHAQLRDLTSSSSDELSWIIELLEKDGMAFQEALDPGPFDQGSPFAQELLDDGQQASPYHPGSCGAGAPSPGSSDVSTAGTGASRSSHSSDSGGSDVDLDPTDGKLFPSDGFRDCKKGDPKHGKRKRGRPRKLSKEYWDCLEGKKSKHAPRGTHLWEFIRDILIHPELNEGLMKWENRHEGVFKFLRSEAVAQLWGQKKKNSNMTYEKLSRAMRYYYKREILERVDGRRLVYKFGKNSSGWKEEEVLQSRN
The settings on record: protein: recombinant; tags: N-terminal GST; dsDNA, one strand shown. In a few lines: as §1

Another assay concerns the target CRX (Homo sapiens, UniProt O43186 1-299). The settings on record: protein: recombinant; tags: N-terminal GST; dsDNA, one strand shown. In a few lines: as §1
Another assay has as its target ETV1 (Homo sapiens, UniProt P50549 1-477). The settings on record: protein: recombinant; tags: N-terminal GST; dsDNA, one strand shown. Put shortly: as §1
Another assay addresses T6, ERF (Homo sapiens, UniProt P50548 1-548).
T6 sequence: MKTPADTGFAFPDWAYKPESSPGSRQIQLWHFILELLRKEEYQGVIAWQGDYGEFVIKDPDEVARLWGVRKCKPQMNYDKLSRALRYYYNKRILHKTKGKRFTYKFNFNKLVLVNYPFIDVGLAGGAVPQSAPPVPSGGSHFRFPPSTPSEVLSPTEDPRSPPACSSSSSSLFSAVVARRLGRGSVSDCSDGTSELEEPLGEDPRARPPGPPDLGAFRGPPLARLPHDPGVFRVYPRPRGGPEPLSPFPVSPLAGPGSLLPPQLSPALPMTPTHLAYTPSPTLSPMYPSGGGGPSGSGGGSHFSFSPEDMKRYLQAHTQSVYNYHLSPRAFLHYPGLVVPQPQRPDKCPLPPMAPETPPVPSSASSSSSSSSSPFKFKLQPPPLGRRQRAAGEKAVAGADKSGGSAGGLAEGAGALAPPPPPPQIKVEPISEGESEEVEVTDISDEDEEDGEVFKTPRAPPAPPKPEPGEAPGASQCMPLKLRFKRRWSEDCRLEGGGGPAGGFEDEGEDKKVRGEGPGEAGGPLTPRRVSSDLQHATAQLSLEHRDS
As to conditions: protein: recombinant; tags: N-terminal GST; dsDNA, one strand shown. In a few lines:
as §1

The target in a further assay is T7, ETV3L (Homo sapiens, UniProt Q6ZN32 1-361).
T7 sequence: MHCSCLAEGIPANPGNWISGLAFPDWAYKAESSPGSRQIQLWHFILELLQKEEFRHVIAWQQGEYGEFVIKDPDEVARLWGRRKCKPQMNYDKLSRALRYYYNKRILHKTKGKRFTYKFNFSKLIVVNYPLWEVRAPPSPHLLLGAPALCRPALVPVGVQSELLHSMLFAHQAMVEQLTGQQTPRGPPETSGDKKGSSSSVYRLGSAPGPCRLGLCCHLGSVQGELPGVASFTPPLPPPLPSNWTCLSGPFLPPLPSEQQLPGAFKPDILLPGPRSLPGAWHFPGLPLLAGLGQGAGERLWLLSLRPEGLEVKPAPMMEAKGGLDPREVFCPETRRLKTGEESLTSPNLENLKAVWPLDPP
The settings on record: protein: recombinant; tags: N-terminal GST; dsDNA, one strand shown. In a few lines: as §1

The next assay addresses T8, ETS2 (Homo sapiens, UniProt P15036 1-469).
T8 sequence: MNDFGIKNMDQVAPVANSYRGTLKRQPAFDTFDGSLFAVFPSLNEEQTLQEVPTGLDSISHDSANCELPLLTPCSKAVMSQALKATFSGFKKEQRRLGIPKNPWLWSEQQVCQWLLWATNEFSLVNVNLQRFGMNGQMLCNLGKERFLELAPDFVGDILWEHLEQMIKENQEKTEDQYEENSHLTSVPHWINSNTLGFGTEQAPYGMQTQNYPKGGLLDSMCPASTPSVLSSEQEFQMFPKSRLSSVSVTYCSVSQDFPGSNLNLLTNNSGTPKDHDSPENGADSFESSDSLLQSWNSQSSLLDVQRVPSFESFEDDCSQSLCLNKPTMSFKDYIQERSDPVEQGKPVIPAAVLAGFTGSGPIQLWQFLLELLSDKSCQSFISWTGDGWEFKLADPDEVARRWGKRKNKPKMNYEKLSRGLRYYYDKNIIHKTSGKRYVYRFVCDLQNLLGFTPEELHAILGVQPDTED
As to conditions: protein: recombinant; tags: N-terminal GST; dsDNA, one strand shown. Put shortly: as §1

In a further assay the target is T9, SPDEF (Homo sapiens, UniProt O95238 1-335).
T9 sequence: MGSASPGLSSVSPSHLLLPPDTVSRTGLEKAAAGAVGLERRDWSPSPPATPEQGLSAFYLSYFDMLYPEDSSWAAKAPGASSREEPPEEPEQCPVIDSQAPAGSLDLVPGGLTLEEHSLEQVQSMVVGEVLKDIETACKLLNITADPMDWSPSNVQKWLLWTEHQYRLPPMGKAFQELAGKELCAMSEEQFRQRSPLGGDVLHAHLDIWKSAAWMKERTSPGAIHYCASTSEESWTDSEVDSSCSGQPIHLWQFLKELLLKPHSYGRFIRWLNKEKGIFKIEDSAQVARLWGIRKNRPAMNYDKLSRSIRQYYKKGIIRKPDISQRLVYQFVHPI
The settings on record: protein: recombinant; tags: N-terminal GST; dsDNA, one strand shown. Put shortly: as §1

A further assay addresses T10, ETV7 (Homo sapiens, UniProt Q9Y603 1-341).
T10 sequence: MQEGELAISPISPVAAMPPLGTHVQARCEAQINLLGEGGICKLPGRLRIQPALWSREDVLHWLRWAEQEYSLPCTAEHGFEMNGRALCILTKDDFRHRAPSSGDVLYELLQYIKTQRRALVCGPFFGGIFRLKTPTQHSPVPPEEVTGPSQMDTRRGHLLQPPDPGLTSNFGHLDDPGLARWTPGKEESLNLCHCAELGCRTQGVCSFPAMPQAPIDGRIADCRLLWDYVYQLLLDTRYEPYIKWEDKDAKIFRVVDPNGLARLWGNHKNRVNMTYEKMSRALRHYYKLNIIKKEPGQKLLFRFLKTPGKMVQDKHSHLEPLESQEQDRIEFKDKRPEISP
The settings on record: protein: recombinant; tags: N-terminal GST; dsDNA, one strand shown. In a few lines: as §1

The target of another assay is T11, ELF5 (Homo sapiens, UniProt Q9UKW6-2 1-255).
T11 sequence: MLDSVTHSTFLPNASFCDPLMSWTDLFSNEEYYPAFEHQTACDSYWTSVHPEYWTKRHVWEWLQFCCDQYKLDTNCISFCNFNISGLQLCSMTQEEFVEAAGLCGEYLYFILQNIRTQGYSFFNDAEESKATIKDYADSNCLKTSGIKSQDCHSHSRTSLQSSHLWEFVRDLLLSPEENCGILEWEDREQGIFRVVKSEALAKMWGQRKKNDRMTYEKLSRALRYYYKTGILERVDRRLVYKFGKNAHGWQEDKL
As to conditions: protein: recombinant; tags: N-terminal GST; dsDNA, one strand shown. In a few lines:
as §1

For another assay, the target named is T12, ETV3 (Homo sapiens, UniProt P41162-2 1-143).
T12 sequence: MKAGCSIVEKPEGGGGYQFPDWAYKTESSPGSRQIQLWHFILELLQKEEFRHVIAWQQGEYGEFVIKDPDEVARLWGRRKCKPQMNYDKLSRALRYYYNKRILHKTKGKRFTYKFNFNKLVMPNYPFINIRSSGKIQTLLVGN
As to conditions: protein: recombinant; tags: N-terminal GST; dsDNA, one strand shown. In a few lines:
as §1

For the next assay, the target named is ETV6 (Homo sapiens, UniProt P41212 1-452). The settings on record: protein: recombinant; tags: N-terminal GST; dsDNA, one strand shown. In a few lines:
as §1

Sequence of ETV6 (P41212 whole entry): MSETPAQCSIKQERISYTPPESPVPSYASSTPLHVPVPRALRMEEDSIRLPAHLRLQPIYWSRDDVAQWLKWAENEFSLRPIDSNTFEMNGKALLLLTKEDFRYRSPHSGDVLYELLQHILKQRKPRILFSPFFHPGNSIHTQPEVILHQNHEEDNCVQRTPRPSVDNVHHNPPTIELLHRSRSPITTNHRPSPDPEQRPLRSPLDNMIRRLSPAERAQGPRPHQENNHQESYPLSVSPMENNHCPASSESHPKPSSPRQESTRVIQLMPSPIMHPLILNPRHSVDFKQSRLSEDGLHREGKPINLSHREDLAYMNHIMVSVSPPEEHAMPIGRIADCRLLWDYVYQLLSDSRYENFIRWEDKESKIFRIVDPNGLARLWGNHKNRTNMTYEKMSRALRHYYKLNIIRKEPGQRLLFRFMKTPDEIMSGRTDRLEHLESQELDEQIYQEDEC
Sequence of ETV1 (P50549 whole entry): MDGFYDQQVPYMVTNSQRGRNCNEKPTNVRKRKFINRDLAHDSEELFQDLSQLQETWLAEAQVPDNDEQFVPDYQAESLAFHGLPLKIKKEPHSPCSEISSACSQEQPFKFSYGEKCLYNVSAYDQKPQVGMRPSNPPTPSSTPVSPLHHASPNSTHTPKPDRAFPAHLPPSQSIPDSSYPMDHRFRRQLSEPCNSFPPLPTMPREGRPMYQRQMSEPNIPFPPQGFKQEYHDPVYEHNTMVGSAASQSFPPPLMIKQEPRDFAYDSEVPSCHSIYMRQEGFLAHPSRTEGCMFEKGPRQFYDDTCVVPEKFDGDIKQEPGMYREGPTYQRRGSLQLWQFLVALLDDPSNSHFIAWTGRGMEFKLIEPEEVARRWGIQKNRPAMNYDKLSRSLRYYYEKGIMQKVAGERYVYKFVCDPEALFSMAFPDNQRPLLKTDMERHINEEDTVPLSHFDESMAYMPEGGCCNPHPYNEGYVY
Sequence of ELF4 (Q99607 whole entry): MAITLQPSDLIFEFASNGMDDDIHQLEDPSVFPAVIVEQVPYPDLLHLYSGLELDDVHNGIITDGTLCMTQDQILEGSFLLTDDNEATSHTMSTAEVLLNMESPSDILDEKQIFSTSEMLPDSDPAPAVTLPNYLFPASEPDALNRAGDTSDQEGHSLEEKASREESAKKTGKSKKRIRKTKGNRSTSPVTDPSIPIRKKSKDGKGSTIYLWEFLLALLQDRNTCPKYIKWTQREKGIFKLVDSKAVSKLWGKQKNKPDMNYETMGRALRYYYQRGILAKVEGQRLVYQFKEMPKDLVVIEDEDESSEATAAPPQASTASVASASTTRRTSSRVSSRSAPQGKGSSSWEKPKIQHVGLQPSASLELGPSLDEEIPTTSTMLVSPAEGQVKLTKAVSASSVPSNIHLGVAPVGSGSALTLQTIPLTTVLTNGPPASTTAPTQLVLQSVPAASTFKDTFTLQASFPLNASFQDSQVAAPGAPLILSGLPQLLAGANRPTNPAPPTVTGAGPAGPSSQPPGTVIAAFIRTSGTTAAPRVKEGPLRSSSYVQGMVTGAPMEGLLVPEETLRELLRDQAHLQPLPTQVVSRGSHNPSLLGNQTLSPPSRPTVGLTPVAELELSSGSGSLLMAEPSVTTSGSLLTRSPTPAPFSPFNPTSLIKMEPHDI
Sequence of CRX (O43186 whole entry): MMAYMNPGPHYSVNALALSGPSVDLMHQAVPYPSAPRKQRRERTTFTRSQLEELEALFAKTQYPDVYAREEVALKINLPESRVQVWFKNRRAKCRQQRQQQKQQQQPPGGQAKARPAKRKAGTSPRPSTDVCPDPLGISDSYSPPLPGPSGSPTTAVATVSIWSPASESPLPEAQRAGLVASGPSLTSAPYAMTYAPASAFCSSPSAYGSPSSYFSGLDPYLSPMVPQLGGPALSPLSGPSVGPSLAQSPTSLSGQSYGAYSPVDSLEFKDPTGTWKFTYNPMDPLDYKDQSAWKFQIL
Sequence of ETV5 (P41161 whole entry): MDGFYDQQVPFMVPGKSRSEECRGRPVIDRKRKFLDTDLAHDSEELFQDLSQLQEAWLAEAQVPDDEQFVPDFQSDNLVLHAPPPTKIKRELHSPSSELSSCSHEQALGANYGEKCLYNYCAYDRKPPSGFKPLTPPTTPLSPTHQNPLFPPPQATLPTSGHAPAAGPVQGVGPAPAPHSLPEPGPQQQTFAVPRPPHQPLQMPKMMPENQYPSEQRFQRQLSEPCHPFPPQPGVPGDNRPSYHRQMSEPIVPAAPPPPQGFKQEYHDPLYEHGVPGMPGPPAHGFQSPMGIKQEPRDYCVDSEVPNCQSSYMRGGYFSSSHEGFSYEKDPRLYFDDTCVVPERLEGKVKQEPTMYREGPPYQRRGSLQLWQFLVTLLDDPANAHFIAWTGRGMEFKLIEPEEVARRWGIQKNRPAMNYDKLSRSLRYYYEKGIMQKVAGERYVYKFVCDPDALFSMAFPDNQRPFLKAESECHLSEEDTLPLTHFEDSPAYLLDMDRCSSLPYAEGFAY

As to TAAATG, the binding signal with FEV was 1.18 fold enrichment (6-mer frequency, TF over GST control); with ETV5 it was 1.38 fold enrichment (6-mer frequency, TF over GST control); with HSF1 it was 1.37 fold enrichment (6-mer frequency, TF over GST control); in the assay with SPIC it was 1.46 fold enrichment (6-mer frequency, TF over GST control); with ELF4, 1.25 fold enrichment (6-mer frequency, TF over GST control); with ELK4, 1.39 fold enrichment (6-mer frequency, TF over GST control). Further, the binding signal is 1.31 fold enrichment (6-mer frequency, TF over GST control) with ETV2; 1.34 fold enrichment (6-mer frequency, TF over GST control) with ELF3; 1.69 fold enrichment (6-mer frequency, TF over GST control) with CRX; 1.37 fold enrichment (6-mer frequency, TF over GST control) with ETV1; 1.24 fold enrichment (6-mer frequency, TF over GST control) with ERF; 1.39 fold enrichment (6-mer frequency, TF over GST control) with ETV3L. Besides, the binding signal is 1.38 fold enrichment (6-mer frequency, TF over GST control) in the assay with ETS2; 1.35 fold enrichment (6-mer frequency, TF over GST control) in the assay with SPDEF; 1.31 fold enrichment (6-mer frequency, TF over GST control) with ETV7; 1.16 fold enrichment (6-mer frequency, TF over GST control) with ELF5; 1.31 fold enrichment (6-mer frequency, TF over GST control) with ETV3; 1.31 fold enrichment (6-mer frequency, TF over GST control) with ETV6.
